The first assay concerns the target MUSTN1. Put plainly: pooled miR-30 sensor sort-seq; sequence = guide strand. Particulars: shRNA.
Sequence TAGGTCTTGGACTTGATTTCCT yielded a sensor-assay potency score (higher = more potent) of -0.449.

Regarding TCAAAGACAGTCTCGGTACCTG, the sensor-assay potency score (higher = more potent) was -0.0062.

For the sequence TCGCATGACCTGGTAGGTCTTG, the sensor-assay potency score (higher = more potent) was -0.987.

The sequence TTGATTTCCTGGTTCTTGGTCA had a sensor-assay potency score (higher = more potent) of 0.114.

Sequence TCTTGGTCAGGTTTCCTCGGGC displayed a sensor-assay potency score (higher = more potent) of 0.0366.

AGCTTGCTCACACTCTCGCATG displayed a sensor-assay potency score (higher = more potent) of -2.04.

On to TCACACTCTCGCATGACCTGGT, for which the sensor-assay potency score (higher = more potent) stood at 0.595.

The sequence TTTATTGGTGCTTCCAAGGTGC came in with a sensor-assay potency score (higher = more potent) of 0.442.

Regarding ACACTCTCGCATGACCTGGTAG, the sensor-assay potency score (higher = more potent) was -0.661.

In the case of TTCTTGGTCAGGTTTCCTCGGG, the sensor-assay potency score (higher = more potent) was -0.747.

As to TTGCTCACACTCTCGCATGACC, the sensor-assay potency score (higher = more potent) is -1.08.

Consider TTCCTGGTTCTTGGTCAGGTTT, for which the sensor-assay potency score (higher = more potent) was -1.77.

Another assay deals with MUTED. The assay is described as above. To be noted: shRNA.
As to TTGTTTACCATAAATCTCGAAA, the sensor-assay potency score (higher = more potent) is -0.16.

On to TAATAAACTATTGTTAACCCTG, for which the sensor-assay potency score (higher = more potent) was 0.0836.

With TTATCTTATAAAGCTTACCCAC, the sensor-assay potency score (higher = more potent) is -1.06.

In turn, TTTACATTTAACATGGACCATT yielded a sensor-assay potency score (higher = more potent) of -1.07.

TAAGTGGTCACTATGAATCTTT registered a sensor-assay potency score (higher = more potent) of -0.505.

Sequence TTTCTAAGAAGTCTATACCTAC came in with a sensor-assay potency score (higher = more potent) of -0.621.

Sequence TTTTTTGTCTACATTACTCATG came in with a sensor-assay potency score (higher = more potent) of -0.517.

As to TTTTCTGTGCTCTTCATCCACT, the sensor-assay potency score (higher = more potent) was -0.826.

As for TTGTTCTTTAAGCCTTTCCATG, the sensor-assay potency score (higher = more potent) is -1.47.

Sequence TTTCTCACTAGCTACTAAGTGG showed a sensor-assay potency score (higher = more potent) of -0.662.

The sequence TTGTCTACATTACTCATGCAGT gave a sensor-assay potency score (higher = more potent) of -0.842.

On to TTTAACATGGACCATTTGCTGT, for which the sensor-assay potency score (higher = more potent) was -1.08.

A further assay concerns the target MYBL1. The description is as above. To be noted: shRNA.
TAATTTATCATCCTCGTCCCTT gave a sensor-assay potency score (higher = more potent) of -0.0916.

In turn, TTCGCTTTCTTCTAACTTCATT came in with a sensor-assay potency score (higher = more potent) of -1.09.

The sequence TTCAAGTACAAGACTGACGTTA came in with a sensor-assay potency score (higher = more potent) of 0.474.

Regarding TTCTTCTTTTAAAACTTCCCGA, the sensor-assay potency score (higher = more potent) was -0.736.

In the case of TAGATCTTCTAATAGTAGGTGT, the sensor-assay potency score (higher = more potent) was 0.293.

As to TAGTAGGTGTTCTAAACCCTAC, the sensor-assay potency score (higher = more potent) was -0.956.

Regarding TAGAATTATCAGTCCTTCCTGG, the sensor-assay potency score (higher = more potent) amounted to 0.631.

As to TTTCTCTACACTGCTTGCCTAT, the sensor-assay potency score (higher = more potent) is -0.646.

TTGAAGTACTACTGGTAGCTGT gave a sensor-assay potency score (higher = more potent) of 0.338.

The sequence TAAAGGAACAGCTTCACTGTTG returned a sensor-assay potency score (higher = more potent) of -0.055.

Turning to TTTGATAGAATTATCAGTCCTT, the sensor-assay potency score (higher = more potent) is 1.06.

A further assay addresses MYCBPAP. Described as above. Particulars: shRNA.
As to TTGTGCTTCTTGCTGTTGGGAC, the sensor-assay potency score (higher = more potent) is -0.31.

For TTCCAAAGAAAACCTGTCCTGA, the sensor-assay potency score (higher = more potent) was -0.596.

The sequence TTTTCTTTGACATTCTCTGAGG yielded a sensor-assay potency score (higher = more potent) of -0.601.

Turning to TTGTAGGACATTGCTAACAGGT, the sensor-assay potency score (higher = more potent) was -0.808.

As to TTTCTTGTCATCCTTTGCCTTG, the sensor-assay potency score (higher = more potent) is -0.95.

The record behind these values is the OligoGym collection.
Further: reference of the scale not given here.
